Compound activity: PubChem BioAssay, National Center for Advancing Translational Sciences (NCATS)
TSHR ag = TSH receptor (human) agonism | P16473 | HEK293-CNG-TSHR cells (CNG channel as cAMP sensor), membrane potential dye, cAMP | Potency, µM (series often up to 57.1 µM), inactives show at the top dose activation, actives largely listed as activators | 0.48% of 73,000 active; active = well fitted activation curve with a large enough effect in the main read-out, with a control signal flat, not every such curve was filed as active; inconclusive = small, poorly fitted or top-dose-only effect, or a change in a side signal; inactive = no such curve, though single readings can be large or run the other way; % of control where 0% means no effect;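 also: the control signal comes from parental cells without the receptor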
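HEK 293 cells stably expressing TSHR and a cAMP-gated CNG channel; parental CNG-only cells as counterscreen. Cells preloaded 60 min with membrane potential dye plus 100 uM RO 20-1724, then compound 30 min; fluorescence read at 590 nm.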
ERK AVP block = blocks ERK signaling stimulated by vasopressin; AID 995; Potency, µM (top dose mostly 57.5 µM), for inactives: top-dose activity, negative = inhibition, hits mostly inhibitors; 0.99% of 72,000 active; HEK293-V1b, vasopressin-stimulated pERK AlphaScreen; also: % is scaled to controls: 0 for no effect and ±100 for the full control effect; nearly all actives have a fitted effect of over 55% in size
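HEK293 cells stably expressing V1b receptor, seeded overnight in 1% FBS, were treated with compounds for 30 min at 37C, then stimulated 5 min with 25 nM vasopressin; phospho-ERK read by AlphaScreen SureFire after lysis.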
HEK293 cAMP cs = parental HEK293 cAMP activation (counter-screen); Potency, µM (highest dose often 57.1 µM), inactives show at the top dose activation, usual class: activators; parental HEK293 CNG cAMP sensor, membrane potential fluorescence; 2.5% of 73,000 active; also: % of control where 0% means no effect; nearly all actives have a fitted effect of over 55% in size
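Counterscreen for endogenous-receptor signalling: CNG-channel HEK 293 cells report cAMP rise by membrane depolarization. After 60 min dye equilibration with 100 uM RO 20-1724, compounds incubated 30 min before bottom-read fluorescence at 590 nm.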
CRE Fsk mod = modulators of forskolin-stimulated CRE signaling in CHO cells | CHO CRE-bla reporter (cAMP response element driving beta-lactamase), forskolin EC10, beta-lactamase ratio | Potency, µM (top dose mostly 38.2 µM), without a hit: at the highest dose activity change, negative = inhibition, most hits filed as activators | 2.5% of 71,000 active | AID 662; active = well fitted activation curve with a large enough effect in the signal ratio, with a control signal flat, not every such curve was filed as active; inconclusive = small, poorly fitted or top-dose-only effect, or effect the other way, or a change in a side signal; the % refers to the signal ratio; also: % of control where 0% means no effect
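CHO CRE-bla cells, overnight plating in Opti-MEM with 0.5% dialyzed FBS; cpd titration + EC10 NKH 477, 3 h 37 °C; CCF4 2 h RT; ex 405/em 460 vs 530 ratio → %Activity, AC50.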
Tau fil binding = tau filament binding | recombinant tau filaments, thioflavin S fluorescence, 15 h; filaments grown with octadecylsulfate alongside compound | Potency, µM (titrated, usually from 57.1 µM), without a hit: top-dose activity change, negative = inhibition | 2% of 71,000 active | AID 596;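 also: % is scaled to controls: 0 for no effect and ±100 for the full control effect; actives lower thioflavin S fluorescence by blocking filaments or displacing dye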
Target sequence (P10636 whole entry, looked up): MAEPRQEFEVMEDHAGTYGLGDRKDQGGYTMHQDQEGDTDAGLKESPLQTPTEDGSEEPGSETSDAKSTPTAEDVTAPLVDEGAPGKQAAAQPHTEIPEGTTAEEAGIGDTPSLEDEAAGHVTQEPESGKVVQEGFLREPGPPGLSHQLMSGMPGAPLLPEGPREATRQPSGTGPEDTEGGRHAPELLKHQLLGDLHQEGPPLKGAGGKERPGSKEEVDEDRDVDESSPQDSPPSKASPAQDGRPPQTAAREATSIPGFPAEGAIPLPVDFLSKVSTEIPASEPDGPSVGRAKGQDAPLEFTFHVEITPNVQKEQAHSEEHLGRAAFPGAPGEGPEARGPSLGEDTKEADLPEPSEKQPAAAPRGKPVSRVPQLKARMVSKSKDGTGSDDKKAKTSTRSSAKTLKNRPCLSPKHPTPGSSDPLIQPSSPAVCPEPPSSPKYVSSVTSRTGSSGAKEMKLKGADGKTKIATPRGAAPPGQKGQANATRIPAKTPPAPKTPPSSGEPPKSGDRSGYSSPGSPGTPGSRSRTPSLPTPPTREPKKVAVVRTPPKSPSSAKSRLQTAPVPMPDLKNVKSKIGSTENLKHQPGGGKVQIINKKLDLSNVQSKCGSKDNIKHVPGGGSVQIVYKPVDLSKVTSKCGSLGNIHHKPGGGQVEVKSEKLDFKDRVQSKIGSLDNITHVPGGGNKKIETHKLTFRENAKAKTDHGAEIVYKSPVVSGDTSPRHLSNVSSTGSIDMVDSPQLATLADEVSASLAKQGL
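Tau 2 uM in ThS buffer dispensed; compound added; 60 uM ODS added (finals 1 uM tau, 30 uM ODS); 15 h 37 C; fluor ex450/em510.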
* hit, by the source's call; i = inactive; ? = inconclusive; nt = no result shown; [ ] = remark or other dose. In the library only some 7.4% were active in any assay of this set; here they are far more common. Unless noted, calls follow the shape of the dose curve; as a rule, active = well fitted curve in the direction sought with a large enough effect; inconclusive = small, poorly fitted or top-dose-only effect, or another doubt; inactive = no such curve, though single readings can be large; an effect the other way counts as inactive or inconclusive. Potency is read from the fitted curve at half-maximal effect.

SMILES | TSHR ag | ERK AVP block | HEK293 cAMP cs | CRE Fsk mod | Tau fil binding
Cc1noc(C)c1CN1C(=O)NC(Cc2ccccc2)(Cc2ccccc2)C1=O | 25µM* | 5% | 0% | ? | -15%
CN(C)CCCCl | -1% | 6% | 14% | 1% | 2%
O=C(O)c1ccc(S(=O)(=O)c2ccc3c(c2)C(=O)N(CC2CCCO2)C3=O)cc1 (configuration not stated) | ? | -9% | 20µM* | -4% | -2%
O=C(Nc1ccc(Nc2ccccc2)cc1)c1ccc(Br)o1 | ? | ? | -47% | -1% | 16µM*
CCN(CC)CCn1c(-c2ccccc2)nc2c(NCCOC)nc(C)nc21 | 4% | -25% | 18% | ? | 17%
CC(=O)O[C@]12CC[N@+]3(C)CCCC[C@@H]3[C-]1Nc1ccccc12 | 1%[11.4 µM] | -5%[11.5 µM] | -8%[11.4 µM] | -15%[7.6 µM] | 10%[11.4 µM]
Nc1ncnc2c1ncn2[C@H]1O[C@@H](CO)[C@@H](O)[C@H]1N | -1%[11.4 µM] | 4%[11.5 µM] | 2%[11.4 µM] | -1%[7.6 µM] | 5%[11.4 µM]
COc1ccc(OCC(=O)Nc2cccc(-c3nc4ccccc4o3)c2)cc1 | ? | ? | ? | 22%[7.6 µM] | i[11.4 µM]
c1cn(-c2ccnc(-c3ccc4c(c3)OCO4)n2)cn1 | 5% | 20µM* | -13% | ? | 9%
O=c1oc2c(CN3CCOCC3)c(O)c(Cl)cc2c2c1CCC2 | -2% | -5% | -1% | ? | -1%
CC(C)[C@@H](CC(=O)N[C@@H]1CCCC[C@H]1C(=O)N[C@H](CC(=O)N[C@@H](CCC(=O)O)CC(=O)O)Cc1c[nH]c2ccccc12)NC(=O)C[C@H](Cc1c[nH]c2ccccc12)NC(=O)[C@@H]1CNCC[C@H]1N | 2% | nt | 9% | -10% | -26%
CC(c1ccco1)N(C(=O)c1cccs1)c1ccccn1 (configuration not stated) | 3% | -3% | 4% | 2% | 69%
COCCNc1ncnc2ccc(-c3ccccc3OC)cc12 | ? | -18% | ? | ? | -4%
CCNc1nc(NCc2ccccc2)nc(Oc2ccc(=O)[nH]n2)n1 | 102% | ? | -3% | ? | -13%
OCC(CO)(CBr)CBr | ? | -10% | -28% | 4% | 18%
CCOC(=O)N1CCN(C(=O)c2cc(-c3ccc(OCC)cc3)nc3ccccc23)CC1 | 18% | ? | 17% | ? | -7%
COc1ccc(-c2cc(=O)c3ccccc3s2)cc1 | ? | 13µM* | ? | -3% | 25µM*
O=C(Cc1cccs1)Nc1nc(-c2ccccc2)cs1 | 22% | 10µM* | 29% | -2% | -5%
C=CCn1c(SC(C)C(=O)NCc2ccc3c(c2)OCO3)nnc1C1CCCCC1 (configuration not stated) | ? | 9% | 2.5µM* | -6% | 0%
COc1ccc(Br)cc1CNc1ccc(O)cc1 | -14% | -15% | -13% | -12% | 32µM*
COC(=O)[C@H]1C[C@@H]1[C@H](NS(=O)(=O)c1ccc(-c2ccccc2)cc1)c1ccccc1 | ? | 11% | ? | -4% | 14%
Cc1ccc(C)c(N2CCN(C(=O)c3ccc(CS(=O)(=O)c4ccccc4C)o3)CC2)c1 | ? | ? | ? | ? | 12%
CCOC(=O)c1c(C)oc2c1c(C(c1ccncc1)N1CCOCC1)c(O)c1ccccc12 (configuration not stated) | 5% | -15% | -15% | 11% | 13µM*
Cc1cccc(Cn2c(N(C)Cc3ccccc3)nc3c2c(=O)[nH]c(=O)n3C)c1 | 10% | nt | 8% | 13µM* | 7%
Cc1nc2ccccc2c2nc3ccccc3n12 | -21% | -29% | -9% | ? | 11%
SMILES | TSHR ag | ERK AVP block | HEK293 cAMP cs | CRE Fsk mod | Tau fil binding
CCOC(=O)NC(=O)CSc1nnc(C)s1 | 3% | 3% | 3% | 4% | 0%
CC(C)N=c1cc2n(-c3ccc(Cl)cc3)c3ccccc3nc-2cc1Nc1ccc(Cl)cc1 | -20%[25.6 µM] | ? | 6%[25.6 µM] | -2%[17.1 µM] | 0.13µM*
Cc1ccccc1Cc1c(C)nc2c(C(=O)N3CCN(Cc4ccc5c(c4)OCO5)CC3)cnn2c1C | ? | -14% | 20µM* | 2% | 2%
O=C(c1cc2c(s1)-c1ccccc1OC2)N1CCN(c2ccccn2)CC1 | ? | 25µM* | ? | ? | 265%
CC(C)(C)NS(=O)(=O)c1cccc2nsnc12 | 0% | 28% | 13% | 2% | -1%
CC(C)(C)OC(=O)C1=NOC2(C=CC(=O)C=C2)C1 | -3%[11.4 µM] | 8%[11.5 µM] | 3%[11.4 µM] | nt | nt
COc1ccc(-c2csc(NCc3ccco3)n2)cc1C | -17% | ? | -6% | 2% | 13µM*
COc1ccccc1N1CCN(CCn2c(=O)[nH]c3c([nH]c4ccccc43)c2=O)CC1 | -4% | 8% | 0% | -12% | 40µM*
CCC(=O)Nc1ccc(NC(=O)c2cc3ccccc3o2)cc1 | -2% | -17% | -16% | -1% | 91%
COc1ccccc1N1CCN(C(=O)c2cc3c(=O)n(C)c4ccccc4c3n2C)CC1 | 6% | -29% | -1% | 2µM* | 30%
CCOc1ccccc1CN1C(=O)NC(C)(c2ccccc2)C1=O (configuration not stated) | nt | -3% | 23% | -14% | 6%
CN1Cc2sc(N)c(C#N)c2CC1(C)C | -2% | -27% | 3% | 10µM* | i
CCc1cc2c(nc1CC)CCN(CC/C(C)=N/O[C@@H](C)CN1CCCc3nc(C)c(C)cc31)C2 | 19%[11.4 µM] | 19%[11.5 µM] | 30%[11.4 µM] | nt | nt
CC1(C)Oc2cc3c(cc2O1)OC(C)(C)O3 | ? | 21%[11.5 µM] | 3.2µM* | nt | nt
Cc1ccc(-c2cc(C(F)F)n3ncc(C(=O)N4CCN(c5ccccn5)CC4)c3n2)cc1 | ? | -10% | 32µM* | 10% | ?
CCCOc1ccc(Br)cc1-c1cc(-c2ccc(Cl)cc2)[nH]c1-c1ccncc1 | 0% | 9% | 2% | nt | nt
OC[C@@H]1O[C@@H](n2cnc3cncnc32)[C@@H](O)[C@H]1O | -10% | 8% | 17% | ? | 11%
O=C(/C=C/c1ccc(O)cc1)c1cccs1 | nt | 16µM* | nt | nt | nt
O=C(/C=C/c1ccc(O)cc1)c1ccccc1O | nt | 4µM* | nt | nt | nt
N#Cc1cc2sc3nc4ccccc4n3c2cc1C#N | -2% | -5% | -7% | 6% | 3%
COCCn1c(=O)c(-c2ccc(Cl)cc2)nc2cnc(N(C)C)nc21 | ? | 21% | ? | ? | 17%
Cn1c(C(=O)NCCCN2CCCC2=O)cc2c(=O)n3ccccc3nc21 | 3% | 11% | -1% | 5µM* | -24%
CCC1CCCCN1C(=O)Cn1c(C(=O)OC)cc2sc(Cl)cc21 (configuration not stated) | ? | -3% | 16µM* | 5% | 11%
COC(=O)c1c(-c2cccs2)csc1NC(=O)CN1CCOCC1 | ? | ? | ? | 3.2µM* | 25%
